SMILES strings stand for the structures. This is part of a sample that, as a whole, favours compounds with a hit. Of some 79,000 tested, about 15% had one in any assay. A number with no mark means an inactive call. Active and inactive are the calls of the source. Cut-off read from the data, not from the text of the source: active = growth inhibition above about 70%; inactive = the rest.

Test [1] can be described thus: NCI Yeast Anticancer Drug Screen. Data for the wt2 strain (AID 169).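 Note: 0% = growth of vehicle-treated yeast cultures.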 The note with it: S. cerevisiae wt2 strain growth inhibition, active compounds read high. In outline:
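Read-out: growth inhibition versus vehicle-treated control cultures after compound exposure of the yeast strain.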

A short description of test [2]: NCI Yeast Anticancer Drug Screen. Data for the mlh1 strain (AID 171).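 Note: 0% = growth of vehicle-treated control cultures of the same strain.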 The note with it: S. cerevisiae mlh1 strain growth inhibition, active compounds read high. Summed up: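 Read-out: growth inhibition versus vehicle controls. Strain: engineered yeast with a defined DNA repair or cell cycle defect, compound-treated.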
Test [3] is described as follows: NCI Yeast Anticancer Drug Screen. Data for the sgs1 strain (AID 173).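 Note: 0% = growth of vehicle-only control cultures.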 The note with it: S. cerevisiae sgs1 mutant, active compounds read high. In outline: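 Read-out: yeast growth inhibition relative to vehicle controls, following compound exposure of a strain with a defined DNA repair/cell cycle alteration.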
Test [4] in a line: NCI Yeast Anticancer Drug Screen. Data for the mlh1 rad18 strain (AID 175). As to conditions: S. cerevisiae mlh1 rad18 strain growth inhibition, active compounds read high. Summed up:
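Yeast w/ defined DNA-repair lesions; compound exposure; growth vs vehicle controls → % inhibition.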

A short description of test [5]: NCI Yeast Anticancer Drug Screen. Data for the rad18 strain (AID 177). As to conditions: S. cerevisiae rad18 mutant growth inhibition, active compounds read high. In outline:
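Readout: growth inhibition vs vehicle controls. Cells: genetically altered yeast strain, DNA repair defect.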

Take `O=[N+]([O-])c1cc(CCl)ccc1CCl`: the growth inhibition in test [1] (at 1.2 µM) was 3%; in test [1] (at 3.7 µM), 15%; in test [1] (at 11.0 µM), 54%; in test [1] (at 33.0 µM) it was 96% (active); in test [1] (at 100.0 µM), 99% (active); in test [2] (at 1.2 µM) it was 4%. The growth inhibition in test [2] (at 3.7 µM) was 13%; in test [2] (at 11.0 µM) it was 58%; in test [2] (at 33.0 µM) it was 95% (active); in test [2] (at 100.0 µM), 98% (active); in test [3] (at 1.2 µM), 11%; in test [3] (at 3.7 µM) it was 28%. Further, the growth inhibition in test [3] (at 11.0 µM) was 79% (active); in test [3] (at 33.0 µM) it was 96% (active); in test [3] (at 100.0 µM), 98% (active); in test [4] (at 5.0 µM (retest, dose inferred, filed as 0.5)), 38%; in test [4] (at 50.0 µM (retest, dose inferred, filed as 5.0)) it was 99% (active); in test [4] (at 50.0 µM), 99% (active). The growth inhibition in test [5] (at 1.2 µM) was 32%; in test [5] (at 3.7 µM), 66%; in test [5] (at 11.0 µM), 94% (active); in test [5] (at 33.0 µM), 98% (active); in test [5] (at 100.0 µM), 97% (active).

Values taken from PubChem BioAssay (NCI).
